Tests used:
Assay in all cases: log2 ratio of Biotin-Ahx-Ub-VS probe labelling (fragment/DMSO); higher = less target engagement (more negative = stronger competition), active = hit call of the paper (q ≤ 0.05, log2 ratio ≤ -1)
Conditions in all cases: compound concentration: 200 uM; treatment time: 3 h
ALG13 = target: T1, ALG13 (UniProt Q9NP73)
T1 sequence (whole entry): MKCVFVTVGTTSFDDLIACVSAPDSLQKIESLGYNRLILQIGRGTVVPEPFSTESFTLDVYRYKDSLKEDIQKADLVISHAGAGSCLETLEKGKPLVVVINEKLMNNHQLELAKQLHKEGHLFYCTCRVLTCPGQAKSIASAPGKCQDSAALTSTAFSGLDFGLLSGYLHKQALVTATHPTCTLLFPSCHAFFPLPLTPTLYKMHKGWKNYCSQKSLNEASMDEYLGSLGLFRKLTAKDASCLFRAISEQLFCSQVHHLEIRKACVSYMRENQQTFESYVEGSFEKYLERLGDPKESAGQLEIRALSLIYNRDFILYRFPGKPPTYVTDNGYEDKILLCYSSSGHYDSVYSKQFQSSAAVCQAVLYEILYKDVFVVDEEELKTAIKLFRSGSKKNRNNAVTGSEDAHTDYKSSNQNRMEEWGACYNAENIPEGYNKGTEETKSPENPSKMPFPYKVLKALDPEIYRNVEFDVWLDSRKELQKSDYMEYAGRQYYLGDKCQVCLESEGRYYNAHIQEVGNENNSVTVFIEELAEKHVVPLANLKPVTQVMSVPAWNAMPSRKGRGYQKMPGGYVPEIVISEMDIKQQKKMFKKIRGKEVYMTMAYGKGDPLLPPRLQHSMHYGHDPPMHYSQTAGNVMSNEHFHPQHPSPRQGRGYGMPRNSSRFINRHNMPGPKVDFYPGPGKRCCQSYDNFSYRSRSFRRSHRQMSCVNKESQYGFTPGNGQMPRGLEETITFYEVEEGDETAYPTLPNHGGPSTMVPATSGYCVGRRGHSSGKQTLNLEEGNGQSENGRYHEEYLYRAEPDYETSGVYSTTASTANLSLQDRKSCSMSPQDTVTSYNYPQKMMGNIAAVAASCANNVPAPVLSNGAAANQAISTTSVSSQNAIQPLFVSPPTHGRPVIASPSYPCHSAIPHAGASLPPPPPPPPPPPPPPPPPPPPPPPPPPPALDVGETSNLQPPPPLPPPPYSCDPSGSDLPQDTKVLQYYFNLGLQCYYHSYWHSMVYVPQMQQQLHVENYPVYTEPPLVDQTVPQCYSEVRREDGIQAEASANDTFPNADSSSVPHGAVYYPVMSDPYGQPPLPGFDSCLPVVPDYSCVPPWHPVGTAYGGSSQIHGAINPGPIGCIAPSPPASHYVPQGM
How it was run: (§1)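 Labelled DUBs were enriched with NeutrAvidin, digested with LysC and trypsin, and run by diaPASEF LC-MS/MS. The labelling used Biotin-Ahx-Ub-VS at 0.5 µM final for 1 h on HEK293T lysate (495 µg per sample) previously treated in triplicate with fragment at 200 µM or vehicle for 3 h. Values are average log2 fragment/vehicle ratios by unpaired t-test on global-median-normalised Spectronaut quantities of proteins with ≥2 unique peptides.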

ATXN3 = ATXN3 (UniProt P54252)
Sequence of ATXN3 (P54252 whole entry): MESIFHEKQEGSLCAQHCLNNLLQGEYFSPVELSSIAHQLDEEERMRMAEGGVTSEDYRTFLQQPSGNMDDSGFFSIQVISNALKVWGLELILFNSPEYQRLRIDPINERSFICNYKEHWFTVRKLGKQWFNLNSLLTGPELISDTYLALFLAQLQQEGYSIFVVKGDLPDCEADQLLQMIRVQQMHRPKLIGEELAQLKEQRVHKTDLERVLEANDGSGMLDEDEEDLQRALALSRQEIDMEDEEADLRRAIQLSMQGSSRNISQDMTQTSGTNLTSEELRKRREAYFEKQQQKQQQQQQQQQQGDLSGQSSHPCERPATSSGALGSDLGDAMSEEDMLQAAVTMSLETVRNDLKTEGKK
How it was run: as §1

BAP1 = target: T2, BAP1 (UniProt Q92560)
T2 sequence (whole entry): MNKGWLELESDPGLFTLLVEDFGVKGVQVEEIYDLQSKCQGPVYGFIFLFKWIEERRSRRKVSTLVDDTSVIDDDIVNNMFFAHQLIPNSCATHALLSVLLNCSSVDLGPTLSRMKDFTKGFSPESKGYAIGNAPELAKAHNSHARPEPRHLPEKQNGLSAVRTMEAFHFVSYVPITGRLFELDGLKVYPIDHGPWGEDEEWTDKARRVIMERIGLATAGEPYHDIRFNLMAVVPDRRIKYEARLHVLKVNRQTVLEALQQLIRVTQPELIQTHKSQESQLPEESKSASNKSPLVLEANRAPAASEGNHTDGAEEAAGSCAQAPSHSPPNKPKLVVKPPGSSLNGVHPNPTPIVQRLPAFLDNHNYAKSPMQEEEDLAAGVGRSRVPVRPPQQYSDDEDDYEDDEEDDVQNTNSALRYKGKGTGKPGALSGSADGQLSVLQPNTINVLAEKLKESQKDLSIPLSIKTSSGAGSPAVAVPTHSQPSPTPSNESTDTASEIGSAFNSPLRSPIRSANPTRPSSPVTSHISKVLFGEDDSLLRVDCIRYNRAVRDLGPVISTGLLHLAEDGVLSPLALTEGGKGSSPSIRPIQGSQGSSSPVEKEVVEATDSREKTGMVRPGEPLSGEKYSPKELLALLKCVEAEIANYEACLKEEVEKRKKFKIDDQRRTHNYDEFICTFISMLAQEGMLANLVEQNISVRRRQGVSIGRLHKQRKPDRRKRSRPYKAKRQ
How it was run: as §1

EIF3F = EIF3F (UniProt O00303)
Sequence of EIF3F (O00303 whole entry): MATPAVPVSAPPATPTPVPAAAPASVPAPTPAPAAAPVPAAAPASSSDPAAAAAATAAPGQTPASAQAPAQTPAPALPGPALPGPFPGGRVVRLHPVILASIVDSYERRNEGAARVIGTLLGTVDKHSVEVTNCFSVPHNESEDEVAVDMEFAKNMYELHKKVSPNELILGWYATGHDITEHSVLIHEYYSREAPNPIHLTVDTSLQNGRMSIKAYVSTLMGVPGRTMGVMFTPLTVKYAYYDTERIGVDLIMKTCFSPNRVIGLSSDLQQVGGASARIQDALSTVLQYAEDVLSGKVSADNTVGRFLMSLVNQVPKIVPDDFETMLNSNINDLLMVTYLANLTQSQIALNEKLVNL
How it was run: as §1

EIF3H = EIF3H (UniProt O15372)
Sequence of EIF3H (O15372 whole entry): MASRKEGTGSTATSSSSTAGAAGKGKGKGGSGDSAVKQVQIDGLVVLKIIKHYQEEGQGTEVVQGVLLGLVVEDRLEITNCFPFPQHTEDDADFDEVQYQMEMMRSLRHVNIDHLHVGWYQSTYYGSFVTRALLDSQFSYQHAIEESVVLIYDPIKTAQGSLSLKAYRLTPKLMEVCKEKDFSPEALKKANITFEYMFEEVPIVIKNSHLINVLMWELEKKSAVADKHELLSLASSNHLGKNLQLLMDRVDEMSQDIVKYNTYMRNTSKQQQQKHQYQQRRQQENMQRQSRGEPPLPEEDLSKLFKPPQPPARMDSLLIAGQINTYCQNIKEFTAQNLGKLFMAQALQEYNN
How it was run: as §1

FAM105A = target: T3, FAM105A (UniProt Q9NUU6)
T3 sequence (whole entry): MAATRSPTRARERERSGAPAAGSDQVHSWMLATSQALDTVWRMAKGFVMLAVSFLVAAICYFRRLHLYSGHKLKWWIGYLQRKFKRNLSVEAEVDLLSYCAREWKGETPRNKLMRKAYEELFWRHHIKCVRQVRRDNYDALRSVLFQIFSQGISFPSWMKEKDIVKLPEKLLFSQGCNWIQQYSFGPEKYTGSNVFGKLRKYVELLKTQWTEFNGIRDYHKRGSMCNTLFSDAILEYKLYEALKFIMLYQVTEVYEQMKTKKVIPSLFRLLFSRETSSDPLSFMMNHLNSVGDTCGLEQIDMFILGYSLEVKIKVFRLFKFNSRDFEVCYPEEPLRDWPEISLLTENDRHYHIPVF
How it was run: as §1

OTUB1 = OTUB1 (UniProt Q96FW1)
Sequence of OTUB1 (Q96FW1 whole entry): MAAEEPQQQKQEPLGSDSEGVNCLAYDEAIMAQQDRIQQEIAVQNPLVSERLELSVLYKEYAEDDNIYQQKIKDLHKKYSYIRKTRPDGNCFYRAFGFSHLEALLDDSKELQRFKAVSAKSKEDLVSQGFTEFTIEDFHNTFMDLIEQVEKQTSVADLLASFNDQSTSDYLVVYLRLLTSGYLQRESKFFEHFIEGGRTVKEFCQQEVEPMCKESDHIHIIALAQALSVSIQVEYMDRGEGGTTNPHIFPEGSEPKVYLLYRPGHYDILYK
How it was run: as §1

OTUD4 = target: T4, OTUD4 (UniProt Q01804)
T4 sequence (whole entry): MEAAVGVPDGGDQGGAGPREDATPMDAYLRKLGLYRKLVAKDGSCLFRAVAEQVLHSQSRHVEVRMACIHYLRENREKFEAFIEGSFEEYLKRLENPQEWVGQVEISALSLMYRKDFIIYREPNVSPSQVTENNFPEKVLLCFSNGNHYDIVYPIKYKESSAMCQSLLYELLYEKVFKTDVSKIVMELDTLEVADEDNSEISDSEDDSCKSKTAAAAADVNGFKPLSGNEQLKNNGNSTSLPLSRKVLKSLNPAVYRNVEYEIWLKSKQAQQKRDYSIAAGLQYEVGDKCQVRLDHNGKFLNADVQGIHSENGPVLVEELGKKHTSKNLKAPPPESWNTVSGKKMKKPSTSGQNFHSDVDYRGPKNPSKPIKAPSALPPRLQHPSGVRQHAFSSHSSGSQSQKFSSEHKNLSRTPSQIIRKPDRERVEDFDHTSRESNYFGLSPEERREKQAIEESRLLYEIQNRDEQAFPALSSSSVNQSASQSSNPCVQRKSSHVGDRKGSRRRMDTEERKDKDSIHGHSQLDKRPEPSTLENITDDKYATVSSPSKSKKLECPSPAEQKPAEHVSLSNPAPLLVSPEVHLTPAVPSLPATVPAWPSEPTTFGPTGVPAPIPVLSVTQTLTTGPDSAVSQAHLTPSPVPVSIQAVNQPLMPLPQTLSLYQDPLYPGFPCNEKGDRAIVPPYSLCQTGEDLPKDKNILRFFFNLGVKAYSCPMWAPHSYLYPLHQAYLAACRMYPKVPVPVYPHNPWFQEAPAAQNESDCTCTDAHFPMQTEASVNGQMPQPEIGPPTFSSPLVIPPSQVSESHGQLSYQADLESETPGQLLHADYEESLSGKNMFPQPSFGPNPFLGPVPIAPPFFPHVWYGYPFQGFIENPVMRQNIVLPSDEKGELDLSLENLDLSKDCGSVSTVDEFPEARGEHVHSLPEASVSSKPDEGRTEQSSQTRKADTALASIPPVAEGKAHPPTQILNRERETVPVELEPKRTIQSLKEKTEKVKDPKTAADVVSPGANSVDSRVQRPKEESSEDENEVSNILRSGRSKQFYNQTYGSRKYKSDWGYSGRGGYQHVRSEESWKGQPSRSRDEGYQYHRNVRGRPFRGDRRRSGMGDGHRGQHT
How it was run: as §1

OTUD5 = target: T5, OTUD5 (UniProt Q96G74)
T5 sequence (whole entry): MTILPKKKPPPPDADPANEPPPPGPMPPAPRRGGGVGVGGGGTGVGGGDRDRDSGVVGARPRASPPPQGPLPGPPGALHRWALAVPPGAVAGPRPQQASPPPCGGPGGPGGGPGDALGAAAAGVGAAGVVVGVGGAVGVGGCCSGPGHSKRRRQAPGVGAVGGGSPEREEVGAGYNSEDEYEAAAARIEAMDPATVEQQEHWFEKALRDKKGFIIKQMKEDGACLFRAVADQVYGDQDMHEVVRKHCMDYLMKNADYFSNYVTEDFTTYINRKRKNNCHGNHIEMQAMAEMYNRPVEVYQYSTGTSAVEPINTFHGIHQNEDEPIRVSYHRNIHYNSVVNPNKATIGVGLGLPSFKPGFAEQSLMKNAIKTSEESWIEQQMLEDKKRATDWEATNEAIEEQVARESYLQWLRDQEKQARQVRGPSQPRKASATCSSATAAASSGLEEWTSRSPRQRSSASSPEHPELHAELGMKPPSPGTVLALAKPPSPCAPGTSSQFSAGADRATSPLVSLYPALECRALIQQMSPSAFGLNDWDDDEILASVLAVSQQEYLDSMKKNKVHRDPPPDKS
How it was run: as §1

Measured: log2 ratio of Biotin-Ahx-Ub-VS probe labelling

COc1cc(Cl)c(C)cc1NC(=O)CCl
inactive: ALG13 -0.216 | ATXN3 -0.37 | EIF3F 0.0292 | EIF3H -0.06 | FAM105A 0.159 | OTUB1 -0.0736 | OTUD4 -0.51 | OTUD5 -0.644
active: BAP1 -2.01

CC(C)n1nccc1NC(=O)CCl
inactive: ALG13 -0.568 | ATXN3 -0.233 | EIF3F -0.0764 | EIF3H 0.237 | FAM105A 0.00922 | OTUB1 -0.27 | OTUD4 -0.438 | OTUD5 -0.522
active: BAP1 -4.23

Cc1ncc2c(n1)CCN(C(=O)CCl)C2
inactive: ALG13 -0.466 | ATXN3 -0.614 | BAP1 -0.39 | EIF3F -0.159 | EIF3H 0.129 | FAM105A 0.443 | OTUB1 -0.578 | OTUD4 -0.0123 | OTUD5 -0.606

CC(c1ccccc1)N(C)C(=O)CCl (stereo unspecified)
inactive: ALG13 -0.0878 | ATXN3 -0.667 | BAP1 -0.362 | EIF3F 0.107 | EIF3H 0.0952 | FAM105A -0.093 | OTUB1 0.146 | OTUD4 -0.0165 | OTUD5 -0.419

Reference: the supplement of paper PMC11732987, “Enantioselective OTUD7B fragment discovery through chemoproteomics screening and high-throughput optimisation” (Communications Chemistry, 2025)
